Records with an inconclusive call do not appear. The source made the active and inactive calls. Unless noted, the call rests on the fitted dose curve; in most records, active means well fitted curve in the direction sought with a large enough effect in the repeat runs; inconclusive means weak or mixed curves; inactive means no such curve, though single readings can be large; an effect the other way counts as inactive or inconclusive.

Assay [1] can be described thus: qHTS assay to identify aromatase inhibitors - cell viability counter screen (AID 743084).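 Further: cells stimulated with testosterone during compound exposure; nearly all actives have a fitted effect of over 55% in size.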
Assay [2] is described as follows: qHTS assay to identify small molecule that activate the aryl hydrocarbon receptor (AhR) signaling pathway - cell viability counter screen (AID 743086). Further: series mostly up to about 70 µM; nearly all actives have a fitted effect of over 45% in size. A digest of the protocol: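 Cytotoxicity counter screen: CellTiter-Fluor signal (30 min, 37 C) in 4000 HepG2 cells/well carrying the DRE-luciferase reporter, following 24 h compound exposure at 37 C.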
Assay [3] has as its target Peroxisome proliferator-activated receptor gamma (Homo sapiens) (UniProt P37231). Description: qHTS assay to identify small molecule agonists of the peroxisome proliferator-activated receptor gamma (PPARg) signaling pathway (AID 743094; active means well fitted activation curve with a large enough effect in the signal ratio in the repeat runs, not every such curve was filed as active; the % refers to the signal ratio). Put shortly: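 Stably transfected HEK293H cells (GeneBLAzer PPARg UAS-bla) were incubated with test substances for 17 h at 37C after a 5 h pre-incubation; beta-lactamase activity was then detected by FRET substrate fluorescence.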

The nature of assay [4]: qHTS assay for small molecule agonists of the antioxidant response element (ARE) signaling pathway - cell viability counter screen (AID 743203; calls by dose curve; further: nearly all actives have a fitted effect of over 55% in size). A digest of the protocol: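 Cells (ARE-bla HepG2, 2,000/well) receive DMSO-dissolved compounds after a 5 hrs rest. Plates incubate 16 hrs at 37C/5% CO2. CellTiter-Glo luminescence is then recorded after 30 min at room temperature.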

Assay [5] is described as follows: qHTS assay for small molecule activators of the heat shock response signaling pathway - cell viability counter screen (AID 743209). Further: nearly all actives have a fitted effect of over 50% in size. A digest of the protocol:
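Quantitative HTS format, Tox21 10K library. HeLa cells carrying an HSE-driven beta-lactamase reporter were treated 5 h at 37 C, then assessed for viability by CellTiter-Glo luminescence.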

Assay [6] in a line: qHTS assay for small molecule activators of the heat shock response signaling pathway (AID 743210; active means well fitted activation curve with a large enough effect in the signal ratio in the repeat runs, with a control signal flat, not every such curve was filed as active; the % refers to the signal ratio;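 further: HeLa cells with beta-lactamase reporter driven by heat shock elements; series mostly up to about 63 µM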). Put shortly:
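In HSE-bla HeLa cells, 5 h compound incubation (37 C) precedes addition of LiveBLAzer B/G substrate; after 2.5 h at room temperature, fluorescence intensity indicates reporter induction.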

A short description of assay [7]: qHTS assay to identify small molecule agonists of the peroxisome proliferator-activated receptor delta (PPARd) signaling pathway - cell viability counter screen (AID 743211). Further: nearly all actives have a fitted effect of over 55% in size. A digest of the protocol:
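In the same wells used for beta-lactamase reporter measurement, cytotoxicity is scored by CellTiter-Glo. HEK293H PPARd-bla cells receive compound for 17 h at 37C following a 5 h settling period.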

A short description of assay [8]: qHTS assay to identify small molecule antagonists of the peroxisome proliferator-activated receptor delta (PPARd) signaling pathway - cell viability counter screen (AID 743213). Further: nearly all actives have a fitted effect of over 50% in size. Put shortly:
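PPARd-bla HEK293H cells (3000/well) got compound plus 300 nM L165041 agonist for 17 h at 37 C. Viability in the same wells came from CellTiter-Glo luminescence after 30 min at room temperature.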

Assay [9] is described as follows: qHTS assay to identify small molecule agonists of the farnesoid-X-receptor (FXR) signaling pathway - cell viability counter screen (AID 743218). Further: nearly all actives have a fitted effect of over 45% in size. A digest of the protocol: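 In GeneBLAzer FXR-UAS-bla HEK 293T cells, compounds act for 16 h at 37 C. Cell viability is then scored in the reporter wells by CellTiter-Glo, 30 min at RT, luminescence.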
Assay [10] concerns the target Vitamin D3 receptor (Homo sapiens) (UniProt P11473). Description: qHTS assay to identify small molecule agonists of the vitamin D receptor (VDR) signaling pathway (AID 743222; calls by dose curve). Put shortly: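 Agonist activity measured in VDR-bla reporter cells. Exposure 16 h, 37C, 5% CO2; detection by B/G FRET substrate, 2 h RT.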
Assay [11] in a line: qHTS assay to identify small molecule antagonists of the peroxisome proliferator-activated receptor gamma (PPARg) signaling pathway - cell viability counter screen (AID 743194). Further: nearly all actives have a fitted effect of over 55% in size. As to conditions: Potency: co-treated with 50 nM rosiglitazone. Put shortly:
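Viability was measured as CellTiter-Glo luminescence in GeneBLAzer PPARg UAS-bla HEK293H cells. These cells had been exposed 17 h at 37 C to compounds together with rosiglitazone at 50 nM final, with the beta-lactamase readout taken in the same wells.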

Assay [12] is described as follows: qHTS assay for small molecule agonists of the antioxidant response element (ARE) signaling pathway (AID 743202; active means well fitted activation curve with a large enough effect in the signal ratio in the repeat runs, not every such curve was filed as active; the % refers to the signal ratio; further: potency means the concentration at half of the fitted maximal effect). A digest of the protocol:
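An ARE-responsive beta-lactamase gene stably integrated in HepG2 cells serves as reporter. After 5 h plating and 16 h compound incubation at 37 C, fluorescence of the B/G FRET substrate was measured.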

For assay [13], the target named is Peroxisome proliferator-activated receptor delta (Homo sapiens) (UniProt Q03181). Description: qHTS assay to identify small molecule agonists of the peroxisome proliferator-activated receptor delta (PPARd) signaling pathway (AID 743212; calls by dose curve). Put shortly: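 HEK293H UAS-bla reporter cells, human PPARd system; compounds delivered in DMSO after 5 h plating, then at 37 C. Beta-lactamase FRET read, 2 h RT substrate step.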
Sequence of Peroxisome proliferator-activated receptor delta (Homo sapiens) (Q03181 whole entry, looked up): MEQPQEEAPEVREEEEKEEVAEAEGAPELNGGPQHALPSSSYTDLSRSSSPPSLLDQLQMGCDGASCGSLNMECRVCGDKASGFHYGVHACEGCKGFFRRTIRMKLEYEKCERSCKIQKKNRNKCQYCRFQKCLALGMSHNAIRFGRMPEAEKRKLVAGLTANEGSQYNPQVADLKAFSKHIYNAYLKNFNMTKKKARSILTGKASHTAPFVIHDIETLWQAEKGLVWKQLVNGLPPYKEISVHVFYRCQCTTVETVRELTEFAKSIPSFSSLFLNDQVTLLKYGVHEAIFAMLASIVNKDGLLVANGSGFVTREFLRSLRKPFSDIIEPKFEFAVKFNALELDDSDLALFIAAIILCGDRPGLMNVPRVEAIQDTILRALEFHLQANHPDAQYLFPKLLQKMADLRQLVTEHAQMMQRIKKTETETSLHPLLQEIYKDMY

The target is the same in assay [14]. Description: qHTS assay to identify small molecule antagonists of the peroxisome proliferator-activated receptor delta (PPARd) signaling pathway (AID 743215; active means well fitted inhibition curve with a large enough effect in the signal ratio in the repeat runs, not every such curve was filed as active; the % refers to the signal ratio;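 further: cells stimulated with agonist L165041 at 300 nM final during compound exposure; series mostly up to about 62 µM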). A digest of the protocol: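 Antagonist-mode beta-lactamase reporter screen: HEK293H cells with UAS-bla under PPARd control, stimulated by 300 nM L165041 (final) alongside test compound for 17 h at 37 C, then FRET fluorescence after 2 h substrate incubation.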

Assay [15] addresses Bile acid receptor (Homo sapiens) (UniProt Q96RI1). Description: qHTS assay to identify small molecule antagonists of the farnesoid-X-receptor (FXR) signaling pathway (AID 743217; active means well fitted inhibition curve with a large enough effect in the signal ratio in the repeat runs, not every such curve was filed as active; the % refers to the signal ratio). Put shortly:
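Beta-lactamase reporter under UAS control in HEK 293T cells; compound exposure 16 h at 37 °C in the presence of chenodeoxycholic acid (50 uM final); signal from B/G FRET substrate after 2 h at room temperature.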

The target is the same in assay [16]. Description: qHTS assay to identify small molecule agonists of the farnesoid-X-receptor (FXR) signaling pathway (AID 743220; active means well fitted activation curve with a large enough effect in the signal ratio in the repeat runs, not every such curve was filed as active; the % refers to the signal ratio). Put shortly:
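Beta-lactamase reporter under UAS control in GeneBLAzer FXR HEK 293T cells (5000/well) measured with LiveBLAzer FRET substrate after 2 h at room temperature. Compound exposure lasted 16 h at 37C.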

Assay [17] is described as follows: qHTS assay to identify small molecule antagonists of the farnesoid-X-receptor (FXR) signaling pathway - cell viability counter screen (AID 743221; active means well fitted cell-killing curve with a large enough effect in the repeat runs, not every such curve was filed as active; further: nearly all actives have a fitted effect of over 50% in size). Put shortly:
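Here viability was scored by luminescence after CellTiter-Glo addition to wells already read for beta-lactamase. Prior treatment: compound plus CDCA (50 uM final), 16 h, 37 C, HEK 293T FXR-bla cells.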

The target in assay [18] is Vitamin D3 receptor (Homo sapiens) (UniProt P11473). Description: qHTS assay to identify small molecule antagonists of the vitamin D receptor (VDR) signaling pathway (AID 743223; active means well fitted inhibition curve with a large enough effect in the signal ratio in the repeat runs, not every such curve was filed as active; the % refers to the signal ratio). Put shortly:
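Inhibition of agonist-driven VDR signalling is scored in VDR-bla cells: 3 nM final 1alpha,25-dihydroxyvitamin D3 plus compound, 16 h at 37C, then beta-lactamase detection by FRET substrate fluorescence after 2 h.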

Assay [19] deals with Peroxisome proliferator-activated receptor gamma (Homo sapiens) (UniProt P37231). In words: qHTS assay to identify small molecule antagonists of the peroxisome proliferator-activated receptor gamma (PPARg) signaling pathway (AID 743191; calls by dose curve; further: series mostly up to about 63 µM; nearly all actives have a fitted effect of over 30% in size). Put shortly: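 Beta-lactamase reporter under UAS control in HEK293H PPARg-bla cells; compound treatment 17 h at 37C. Read-out: fluorescence intensity after 1 h room-temperature incubation with LiveBLAzer B/G FRET substrate.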
Sequence of Peroxisome proliferator-activated receptor gamma (Homo sapiens) (P37231 whole entry, looked up): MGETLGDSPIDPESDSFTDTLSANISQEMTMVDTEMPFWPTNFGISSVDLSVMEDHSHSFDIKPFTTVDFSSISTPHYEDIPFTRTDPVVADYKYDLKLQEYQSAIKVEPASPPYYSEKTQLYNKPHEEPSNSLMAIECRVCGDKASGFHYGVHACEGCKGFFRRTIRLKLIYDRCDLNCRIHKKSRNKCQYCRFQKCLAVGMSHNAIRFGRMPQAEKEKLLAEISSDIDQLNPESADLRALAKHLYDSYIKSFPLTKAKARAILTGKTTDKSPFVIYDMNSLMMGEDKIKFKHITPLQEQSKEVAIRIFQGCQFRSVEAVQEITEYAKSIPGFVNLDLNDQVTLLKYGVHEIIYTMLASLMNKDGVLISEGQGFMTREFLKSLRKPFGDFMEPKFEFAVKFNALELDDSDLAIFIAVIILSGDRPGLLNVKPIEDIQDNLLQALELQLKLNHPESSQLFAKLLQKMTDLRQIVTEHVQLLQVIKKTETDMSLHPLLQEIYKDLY

For assay [20], the target named is Aryl hydrocarbon receptor (Homo sapiens) (UniProt P35869). In words: qHTS assay to identify small molecule that activate the aryl hydrocarbon receptor (AhR) signaling pathway (AID 743085).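 Further: HG2L7.5c1 human HepG2 liver cells with stably integrated DRE-driven firefly reporter; series mostly up to about 70 µM; nearly all actives have a fitted effect of over 15% in size.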 Put shortly:
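Stably transfected human liver carcinoma cells (HG2L7.5c1; 20 DRE-firefly luciferase) were incubated 5 h, dosed, and kept 24 h at 37C. Agonism was scored from increased luciferase luminescence.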

Sequence of Bile acid receptor (Homo sapiens) (Q96RI1 whole entry, looked up): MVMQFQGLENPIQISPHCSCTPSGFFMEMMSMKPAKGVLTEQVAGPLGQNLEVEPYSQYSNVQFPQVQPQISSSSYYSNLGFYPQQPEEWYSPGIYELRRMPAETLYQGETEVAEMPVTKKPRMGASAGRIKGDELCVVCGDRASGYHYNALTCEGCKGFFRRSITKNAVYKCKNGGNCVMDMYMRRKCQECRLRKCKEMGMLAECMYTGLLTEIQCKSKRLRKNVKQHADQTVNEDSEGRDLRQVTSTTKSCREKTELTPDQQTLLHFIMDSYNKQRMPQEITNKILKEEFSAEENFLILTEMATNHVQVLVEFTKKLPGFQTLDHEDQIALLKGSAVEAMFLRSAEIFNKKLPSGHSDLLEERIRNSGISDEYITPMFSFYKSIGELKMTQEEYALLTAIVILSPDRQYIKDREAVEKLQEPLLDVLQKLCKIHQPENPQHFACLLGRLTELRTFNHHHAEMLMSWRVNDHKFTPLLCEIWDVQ
Sequence of Vitamin D3 receptor (Homo sapiens) (P11473 whole entry, looked up): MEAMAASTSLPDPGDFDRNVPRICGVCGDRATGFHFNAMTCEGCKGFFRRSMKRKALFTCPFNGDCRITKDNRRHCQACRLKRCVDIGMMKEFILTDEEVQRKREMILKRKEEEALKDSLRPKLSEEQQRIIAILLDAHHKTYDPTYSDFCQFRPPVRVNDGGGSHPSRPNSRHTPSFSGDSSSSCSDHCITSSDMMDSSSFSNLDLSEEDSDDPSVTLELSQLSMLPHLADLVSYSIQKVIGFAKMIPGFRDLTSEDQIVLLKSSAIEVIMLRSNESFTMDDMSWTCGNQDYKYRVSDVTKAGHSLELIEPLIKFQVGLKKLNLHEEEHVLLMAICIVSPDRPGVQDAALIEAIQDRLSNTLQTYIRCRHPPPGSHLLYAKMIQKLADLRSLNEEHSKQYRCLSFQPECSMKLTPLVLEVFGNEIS
Sequence of Aryl hydrocarbon receptor (Homo sapiens) (P35869 whole entry, looked up): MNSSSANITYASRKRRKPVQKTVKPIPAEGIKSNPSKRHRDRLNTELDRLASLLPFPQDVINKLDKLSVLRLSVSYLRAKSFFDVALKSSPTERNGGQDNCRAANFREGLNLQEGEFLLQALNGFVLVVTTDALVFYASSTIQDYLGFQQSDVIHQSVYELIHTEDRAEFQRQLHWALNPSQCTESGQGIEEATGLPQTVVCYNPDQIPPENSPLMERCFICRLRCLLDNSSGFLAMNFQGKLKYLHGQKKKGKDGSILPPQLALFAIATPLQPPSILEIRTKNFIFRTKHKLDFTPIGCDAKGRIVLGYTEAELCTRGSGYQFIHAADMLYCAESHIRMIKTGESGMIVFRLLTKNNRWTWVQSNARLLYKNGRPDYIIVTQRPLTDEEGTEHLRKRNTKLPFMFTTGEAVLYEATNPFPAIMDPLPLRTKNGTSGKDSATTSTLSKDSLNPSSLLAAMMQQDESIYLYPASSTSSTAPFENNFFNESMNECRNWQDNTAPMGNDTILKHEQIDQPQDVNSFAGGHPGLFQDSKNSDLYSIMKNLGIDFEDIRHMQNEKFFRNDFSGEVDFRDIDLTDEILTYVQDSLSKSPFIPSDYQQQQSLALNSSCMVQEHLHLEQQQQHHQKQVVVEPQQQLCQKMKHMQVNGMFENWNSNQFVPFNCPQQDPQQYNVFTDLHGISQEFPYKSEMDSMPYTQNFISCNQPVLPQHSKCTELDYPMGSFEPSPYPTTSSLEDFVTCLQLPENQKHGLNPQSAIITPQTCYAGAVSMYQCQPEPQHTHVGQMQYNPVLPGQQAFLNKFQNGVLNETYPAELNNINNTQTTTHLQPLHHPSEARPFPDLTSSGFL

Consider `Clc1nc(Cl)nc(Nc2ccccc2Cl)n1`, for which the Potency entry in assay [1], in assay [2], in assay [4], in assay [5], in [6] and in [7] was “inactive” throughout. The Potency result in assay [8] and in assay [9] was “inactive” throughout. Further, the result in assay [3] and in assay [10] was inactive.
With `Cc1cccc2sc3nncn3c12`, the Potency result in assay [1], in assay [2], in [11], in [4], in [5] and in assay [6] was “inactive” throughout. Besides, the Potency result in [7], in [14], in assay [9] and in [17] was “inactive” in each case. The result in assay [3], in [13], in [15] and in assay [16] was inactive. Besides, the Potency in assay [12] was 1.37 µM (active).
As to `CN1COCN(Cc2cnc(Cl)s2)/C1=N\[N+](=O)[O-]`, the Potency result in [1], in assay [2], in [11], in [12], in [4] and in [5] was “inactive” each time. Moreover, the Potency entry in assay [6], in assay [7], in assay [14], in [9] and in assay [17] was “inactive” in each case. The compound was called inactive in assay [3], in [13], in assay [15], in [16], in [10] and in assay [18].
Regarding `CCC(CC)(CNC(=O)CCCO)c1cccc(OC)c1`, the Potency result in assay [11], in assay [12], in [4], in assay [5], in assay [6] and in assay [9] was “inactive” in each case. For the same compound, in assay [17], the Potency entry was “inactive”. Further, the compound was classed as inactive in assay [13], in assay [10] and in [18].
With `CON(C)C(=O)Nc1ccc(Br)cc1`, the Potency result in assay [1], in assay [2], in assay [11], in [12], in assay [4] and in assay [5] was “inactive” throughout. Moreover, the Potency entry in [6], in assay [7], in assay [14], in assay [9] and in [17] was “inactive” in each case. Besides, the outcome in assay [13], in assay [16] and in assay [10] was inactive.
Take `c1ccc2c(c1)CCNC2`: the Potency result in assay [1], in [2], in assay [19], in assay [11], in assay [12] and in assay [4] was “inactive” throughout. The Potency result in assay [5], in assay [6], in assay [7], in assay [8], in [14] and in assay [9] was “inactive” each time. The Potency entry in [17] was “inactive”. In addition, the result in assay [13], in assay [10] and in assay [18] was inactive.
On to `CCOP(=S)(OCC)SCCl`, for which the Potency result in [20], in [2], in assay [19], in assay [11], in [12] and in assay [4] was “inactive” each time. The Potency result in assay [5], in assay [6], in assay [7], in assay [8] and in [9] was “inactive” in each case. Besides, the call in assay [15], in assay [16] and in [10] was inactive.
For `COc1cccc([C@@]2(O)CCCC[C@@H]2CN(C)C)c1`, the Potency entry in [20], in assay [2], in assay [19], in [11], in assay [12] and in [4] was “inactive” each time. Moreover, the Potency result in assay [5], in assay [6], in assay [7], in [8], in assay [9] and in assay [17] was “inactive” each time. In addition, the result in assay [3] and in [13] was inactive.
`COC[C@@H](NC(C)=O)C(=O)NCc1ccccc1`: the Potency entry in assay [19], in [11], in [4], in assay [5], in assay [6] and in assay [7] was “inactive” in each case. For the same compound, the Potency result in assay [8], in [14], in assay [9] and in assay [17] was “inactive” each time. Moreover, the call in assay [13] and in assay [10] was inactive.
Turning to `ClCCN1CCCC1`, the Potency result in [11], in assay [4], in assay [6], in [7], in assay [8] and in [14] was “inactive” each time. In addition, the Potency result in assay [9] and in assay [17] was “inactive” in each case. The outcome in assay [10] and in assay [18] was inactive.
On to `O=[N+]([O-])c1cccc(CCl)c1`, for which the Potency result in assay [2], in assay [11], in assay [4], in [5], in assay [6] and in assay [7] was “inactive” in each case. The Potency result in assay [8], in assay [9] and in assay [17] was “inactive” each time. Besides, the Potency in assay [12] is 31.3 µM (active). Further, the call in assay [10] and in [18] was inactive.
Turning to `CCc1ccc(C2CCNCC2)cc1`, the Potency result in [11], in [12], in assay [4], in assay [5], in [6] and in [7] was “inactive” in each case. Besides, the Potency entry in [8], in assay [14], in [9] and in assay [17] was “inactive” each time. Also, the result in assay [13] was inactive.
Take `C/C(=N\NC(=O)Nc1cc(F)cc(F)c1)c1ncccc1C(=O)O`: the Potency result in assay [1], in [2], in assay [11], in [12], in assay [4] and in [5] was “inactive” throughout. In addition, the Potency result in [6], in assay [7] and in assay [8] was “inactive” each time. Besides, the outcome in [3], in [15], in assay [16], in [10] and in assay [18] was inactive.
Take `Cl/C=C/CCl`: the Potency result in assay [1], in [2], in [19], in assay [11], in [12] and in assay [4] was “inactive” each time. In addition, the Potency entry in [5], in assay [6], in [7], in assay [8], in [14] and in assay [9] was “inactive” throughout. The Potency result in assay [17] was “inactive”. For the same compound, the call in assay [13], in assay [10] and in assay [18] was inactive.
In the case of `NC(=O)CS(=O)C(c1ccccc1)c1ccccc1` (centres undefined), the Potency result in assay [20], in [2], in assay [19], in assay [11], in assay [12] and in assay [4] was “inactive” in each case. The Potency result in [5], in assay [6], in assay [7], in assay [8], in assay [9] and in [17] was “inactive” throughout. Also, the result in assay [3] was inactive.
Regarding `CCOC(=O)COc1ccc(Cl)cc1Cl`, the Potency entry in assay [2], in assay [11], in assay [12], in [4], in assay [5] and in assay [6] was “inactive” in each case. Moreover, the Potency entry in assay [7], in assay [8], in [14] and in assay [9] was “inactive” each time. Besides, the call in assay [13] was inactive.

Source of the values: PubChem BioAssay (Tox21).
